Assay outcomes as filed in PubChem BioAssay.
Most compounds without a hit are left out; they make up all but 1.1% or so of the library.
TrxR1 substrate: qHTS Assay for Substrates of Mammalian Selenoprotein Thioredoxin Reductase 1 (TrxR1): qHTS | Thioredoxin reductase 1, cytoplasmic (Rattus norvegicus), O89049 | purified TrxR1 substrate turnover, NADPH consumption readout | Potency, µM (highest dose often 114 µM), for the others: at the top dose activity change, negative = substrate turnover | 390,000 tested, 0.01% active; also: potency is read from the fitted curve at half-maximal effect; nearly all actives have a fitted effect of over 50% in size
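Rat TrxR1, dispensed at 90 nM, was prereduced with 400 uM NADPH (final) for 5 min at ~22 deg C, then incubated with compound 15 min before 400 uM selenite. A first-read NADPH fluorescence drop versus no-compound background flagged substrates.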
TrxR1 inh: qHTS Assay for Inhibitors of Mammalian Selenoprotein Thioredoxin Reductase 1 (TrxR1): qHTS; recombinant rTrxR1, NADPH fluorescence consumption, selenite substrate; 390,000 tested, 1% active; Potency, µM (doses to about 114 µM), without a hit: at the top dose activity change, negative = inhibition, most hits filed as inhibitors; also: potency is read from the fitted curve at half-maximal effect; nearly all actives have a fitted effect of over 65% in size
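Rat TrxR1 (90 nM in the dispensed reagent) was pre-reduced with 400 uM NADPH for 5 min at room temperature, then incubated with compound for 15 min. After 400 uM selenite was added, NADPH fluorescence (Ex 340/Em 450 nm) was followed for 8 min.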
PI4K2A block: qHTS for small molecular inhibitors of PI4K2A; purified PI4K2A, ADP-Glo luminescence, 1 h; stronger effect = lower value; AID 1346378, 2018; 420,000 tested, 0.13% active; Phosphatidylinositol 4-kinase type 2-alpha (Homo sapiens), Q9BTU6; activity change, negative = inhibition, % at 76.9 µM; in the data active = activity change below about -50%; inconclusive = mostly about -30% to -49%;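 also: -100% = wells without enzyme as full effect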
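ADP-Glo luminescence measured ADP generated by PI4K2A enzyme (4 ug/mL before mixing) with 1.2 mM PI substrate (pre-mix) and 300 microM ATP (pre-mix). Tris pH7.5 buffer with MgCl2, Triton X-100; 1 h reaction at ambient temperature.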
GALK inh: qHTS Assay for Inhibitors of Human Galactokinase (GALK); Purified GALK, Kinase-Glo residual ATP luminescence; Potency, µM (highest dose often 57.5 µM), inactives show at the highest dose activity change, negative = inhibition, most hits filed as inhibitors; 270,000 tested, 0.007% active; also: potency is read from the fitted curve at half-maximal effect
Target sequence (P51570 whole entry, looked up): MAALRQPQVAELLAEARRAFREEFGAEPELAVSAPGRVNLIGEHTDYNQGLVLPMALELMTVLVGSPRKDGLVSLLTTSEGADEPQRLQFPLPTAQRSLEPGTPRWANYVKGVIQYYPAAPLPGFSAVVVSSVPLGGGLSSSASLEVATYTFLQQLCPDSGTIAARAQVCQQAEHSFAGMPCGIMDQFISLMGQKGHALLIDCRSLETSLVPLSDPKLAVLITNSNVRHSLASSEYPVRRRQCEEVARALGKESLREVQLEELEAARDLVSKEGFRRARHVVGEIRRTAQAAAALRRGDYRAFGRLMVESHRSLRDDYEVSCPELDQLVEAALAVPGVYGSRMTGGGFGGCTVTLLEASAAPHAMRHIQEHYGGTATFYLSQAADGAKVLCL
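GALK at 5 nM final was combined with compound, 35 uM ATP and 100 uM galactose in HEPES pH8.0 with MgCl2 and DTT. The reaction ran one hour at room temperature before luminescent ATP detection.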
* marks the source's active call; other numbers are inactive results; ? = inconclusive; . = not tested or not shown; [ ] = dose if it differs, or a comment. Unless noted, calls follow the shape of the dose curve; as a rule, active = well fitted curve in the direction sought with a large enough effect; inconclusive = small, poorly fitted or top-dose-only effect, or another doubt; inactive = no such curve, though single readings can be large; an effect the other way counts as inactive or inconclusive. Unless noted, % is scaled to controls: 0 for no effect and ±100 for the full control effect.

SMILES	TrxR1 substrate	TrxR1 inh	PI4K2A block	GALK inh
O=C(N/N=C/C=C/c1ccco1)C(O)c1ccccc1 (stereo not given)	-3%	13µM*	-9	.
CC(/C=C/c1ccco1)=N/NC(=O)Cc1cccs1	-13%	40µM*	-21	-1%
CC1CCN(c2cc(N(C)CCO)c([N+](=O)[O-])c3nonc23)CC1	-14%	45µM*	0	-1%
CCCN1CCN(C(=O)c2oc3ccccc3c2NC(=O)COc2ccc(OC)cc2)CC1	5%	22µM*	1	-5%
COc1ccc(-n2c(C)nc3cc(C(=O)NC4CCCC4)ccc32)cc1	-1%[57.1 µM]	12%[57.1 µM]	-1	.
CC(=O)N[C@@H](CCC(=O)O)C(=O)O	.	.	5	.
COc1ccc(NC(=O)/C(C#N)=C/c2ccc(Sc3nncn3C)c([N+](=O)[O-])c2)cc1	7%	50µM*	-4	5%
COc1cc(Cn2cc([C@]34C[C@H]5C(=O)N(C)CC(=O)N5[C@H]3N(S(=O)(=O)c3ccccc3)c3ccccc34)c3ccccc32)cc(OC)c1	.	.	0	.
Cc1cccc(OC(C)C(=O)N2CCC(c3nc4ccccc4o3)CC2)c1C (stereo not given)	-2%	26%	2	.
CCOc1ccccc1CNC(=O)c1ccc2nc(N3CCC(C)CC3)sc2c1	3%	28%	3	.
O=C1COc2ccc(C(=O)COC(=O)/C=C/c3ccco3)cc2N1	-1%	50µM*	-15	.
COc1ccc(C(=O)O/N=C(/c2ccccc2)c2ccncc2)cc1	-4%	16%	-4	-1%
Cc1cc(NS(=O)(=O)c2ccc(NC(=O)/C=C/c3ccco3)cc2)nc(C)n1	-10%	13µM*	-9	-4%
COc1ccc(CCC(=O)Nc2c(-c3ccc(N(C)C)cc3)[nH][nH]c2=O)cc1	.	.	-64*	.
Cc1ccc(N2C(=O)C3C4C=CC(CNC(=S)N5CCN(c6ccccc6)CC5)(O4)C3C2=O)cc1 (stereo not given)	0%	20µM*	-1	-1%
Cc1cc(C)cc(C(=O)N2CC(=O)Nc3ccccc32)c1	-2%	-5%	-4	0%
COCCn1c(C)cc(C2=NNC(=Nc3ccccc3)SC2)c1C	-8%	-20%	-52*	-1%
C=CCOC(=O)c1cc(-c2ccc(/C=C3\C(=O)NC(=O)C(C#N)=C3C)o2)ccc1Cl	-10%	?	-16	-8%
Cc1nc([N+](=O)[O-])c(Sc2nc3ccccc3n2C)n1Cc1ccccc1	-3%	6.3µM*	4	-3%
CCc1nc2ccc(C(=O)Nc3cccc(OCC(=O)N(C)C)c3)cn2c1N(C)Cc1cc2ccccc2s1	.	.	0	.
COc1ccc(-c2cc(-c3ccco3)[nH]c(=O)c2C#N)cc1OC	46%	16µM*	1	-2%
Cc1noc(NS(=O)(=O)c2ccc(NC(=O)c3ccoc3C)cc2)c1C	-6%	28µM*	4	0%
COc1ccccc1NC(=S)NC(=O)/C=C/c1ccco1	-3%	20µM*	-11	1%
CC(C)NC(=O)c1ccc(C=O)cc1	.	.	0	.
CCOc1cc(CN2CCCCC2)ccc1OC	-7%	-3%	4	0%
COc1ccccc1-c1nc(-c2ccccn2)no1	5%	-6%	-64*	5%
COc1ccccc1C(c1nnnn1C(C)(C)C)N1CCN(C(=O)c2ccco2)CC1 (stereo not given)	9%[57.1 µM]	-36%	-3	3%
COc1ccc(C(=O)ON=C(C)c2nccs2)cc1	.	.	-66*	.
O=C(CSc1nnc(SCc2ccccc2)s1)N/N=C/C=C/c1ccccc1[N+](=O)[O-]	-9%	10%[57.1 µM]	1	1%
Cc1ccc(NS(=O)(=O)c2cnc(N)nc2)c(C)c1	3%[57.1 µM]	20%[57.1 µM]	-4	.
